# Measured values as given in PubChem BioAssay (NCATS).
# Records with an inconclusive call do not appear. Where a call stands in place of a potency, no number is given. Values without a mark were called inactive. Activity calls are given as the source filed them. Calls come from the whole dose curve; as a rule, active = well fitted inhibition curve with a large enough effect; inconclusive = small, poorly fitted or top-dose-only effect; inactive = flat fitted curve, though single readings scatter.
# Assay: P-glycoprotein substrates identified in KB-8-5-11 adenocarcinoma cell line, qHTS therapeutic library screen (AID 1346987); note: nearly all actives have a fitted effect of over 65% in size
# Details: KB-8-5-11 (P-gp overexpressing) viability, CellTiter-Glo, 72 h; series mostly up to 44.5 µM
# In short: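 KB-8-5-11: colchicine-selected sub-line of KB-3-1 over-expressing P-gp; assay medium lacked colchicine. 72 h drug exposure at 37 degree C, CellTiter-Glo.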
# Potency is the fitted concentration of half-maximal effect.
Structure (SMILES),Potency,outcome,"activity change, negative = cytotoxicity"
COC(=O)C1=CO[C@@H](O[C@@H]2O[C@H](CO)[C@@H](O)[C@H](O)[C@H]2O)[C@@H]2[C@@](C)(O)[C@@H](OC(=O)/C=C/c3ccc(O)cc3)C[C@]12O,inactive,–,–
N#C[C@@H]1C[C@H](F)CN1C(=O)CNC1[C@H]2CN(C(=O)c3ccc(F)cc3)C[C@@H]12 (some centres not stated),inactive,–,–
O=C(Cc1ccc(-c2ccccc2)cc1)NC1CCC1,inactive,–,–
CN(C)C/C=C/C(=O)Nc1cccc(C(=O)Nc2cccc(Nc3ncc(Cl)c(-c4c[nH]c5ccccc45)n3)c2)c1,13 µM (active),–,–
CC(=O)NC1=NN(C(C)=O)C(C)(c2ccccc2)S1 (configuration not stated),5.8 µM (active),–,–
CNC(=O)c1ccccc1Nc1nc(Nc2ccc3c(c2OC)CCC[C@@H](N2CCN(CCO)CC2)C3)ncc1Cl,10.3 µM (active),–,–
C/C=C(\C)C(=O)O[C@H]1[C@@H](O[C@]2(COC(=O)CC(C)C)O[C@H](COC(=O)C(C)CC)[C@@H](OC(C)=O)[C@@H]2O)O[C@H](COC(C)=O)[C@@H](O)[C@@H]1O (some centres not stated),inactive,–,–
CNC(=S)NS(=O)(=O)c1cc(CCNC(=O)c2cc(Cl)ccc2OC)ccc1OC,inactive,–,–
CC1(C)CC[C@]2(C(=O)O[C@@H]3O[C@H](CO)[C@@H](O)[C@H](O)[C@H]3O)CC[C@]3(C)C(=CCC4[C@@]5(C)CC[C@H](O[C@@H]6O[C@H](C(=O)O)[C@@H](O)[C@H](O)[C@H]6O)C(C)(C)C5CC[C@]43C)C2C1 (some centres not stated),–,inactive [at 9.29 µM],–
CC(C)CCC(=O)CC1c2ccccc2C(=O)N1c1ccc2ccc(Cl)nc2n1 (configuration not stated),inactive,–,–
C/C=C/C=C/[C@@H]1O[C@](O)([C@H](CC)C(=O)NC/C=C/C=C(\C)[C@@H](OC)[C@@H](C)C2OC(/C=C/C=C/C=C(\C)C(=O)c3c(O)cc[nH]c3=O)[C@H](O)[C@@H]2O)[C@H](O)[C@H](O)C1(C)C (some centres not stated),inactive,–,–
COC(=O)c1cc(OC)c(O[C@@H]2O[C@@H](C)[C@H](O)[C@@H](O)[C@H]2O)c(OC)c1,inactive,–,–
Cc1cccc2c1NC(=O)C2(c1ccc(O)cc1)c1ccc(O)cc1,inactive,–,–
CCOc1ccc(S(=O)(=O)n2c(C)nc3ccccc32)cc1,inactive,–,–
C=C(CCC1=C(C)[C@H]2[C@H](CC3[C@@H]4CC=C5C[C@@H](O)C[C@@H](O)[C@]5(C)C4[C@H](O)C[C@@]32C)O1)CO[C@@H]1O[C@H](CO)[C@@H](O)[C@H](O)[C@H]1O (some centres not stated),1.53 µM (active),–,–
CN(C)c1ccc2c(c1)OC(N)=C(C#N)C2c1cccc(C(F)(F)F)c1 (configuration not stated),0.326 µM (active),–,–
CC1(C)CC[C@]2(C(=O)O)CC[C@]3(C)C(=CCC4[C@@]5(C)CC[C@H](O[C@@H]6O[C@H](CO)[C@@H](O)[C@H](O)[C@H]6O[C@@H]6O[C@H](CO)[C@@H](O)[C@H](O)[C@H]6O)[C@@](C)(CO)C5CC[C@]43C)[C@@H]2C1 (some centres not stated),inactive,–,–
CC(C)C(C(=O)N(C)C(C)C(N)=O)N(C)C(=O)C1CCCN1C(=O)/C=C/C=C/C(O)C(C)O (configuration not stated),inactive,–,–
O=C(/C=C/c1cccc(S(=O)(=O)Nc2ccccc2)c1)NO,2.82 µM (active),–,–
COc1cc(O)c2c(c1)C1=C[C@H](O)[C@@H](O)C[C@]1(C)OC2=O,inactive,–,–
C[C@@H]1O[C@@H](O[C@H]2[C@H](O)[C@@H](O)[C@H](O[C@H]3[C@H](O[C@H]4CC[C@@]5(C)C(=CC[C@@H]6C5CC[C@]5(C)[C@@H]7[C@H](C[C@@H]65)O[C@]5(CC[C@@](C)(CO[C@@H]6O[C@H](CO)[C@@H](O)[C@H](O)[C@H]6O)O5)[C@H]7C)C4)O[C@H](CO)[C@@H](O)[C@@H]3O)O[C@@H]2CO)[C@H](O)[C@H](O)[C@H]1O (some centres not stated),–,–,4.84% [at 9.29 µM]
NC1CCC(Nc2cc(-c3cccc(NCc4cccc(F)c4)n3)c(Cl)cn2)CC1 (configuration not stated),1.16 µM (active),–,–
CC1(C)CCCC2(C)C(CO)C(CO)=CCC12 (configuration not stated),inactive,–,–
CC(=O)OC1CC2(C)C3=CCC4(C)C5C(O)C(O)C(C(C)C)C5(C)CCC4(C)C3CCC2C(C)(C)C1OC1OC(CO)C(O)C(O)C1O (configuration not stated),inactive,–,–
CCC1C(=O)OC23C=C[C@@H]4C(C(=O)O)=CO[C@H](O[C@@H]12)[C@@H]43 (some centres not stated),inactive,–,–
N#Cc1ccc(-c2cnc3[nH]cc(NC(=O)c4cccnc4)c3c2)cc1,inactive,–,–
COc1ncc(Nc2ncc([C@H](C)N3CCN(S(C)(=O)=O)CC3)cc2-c2nc(C)nc(N)n2)cc1F,9.2 µM (active),–,–
